Data reported in PubChem BioAssay (NCI).
This is part of a sample that, as a whole, favours compounds with a hit. Of some 83,000 tested, about 20% had one in any assay.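 Plates (96-well) were seeded with cells, treated with compound at one concentration, and incubated for 48 hours before percent growth was determined.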 Unmarked numbers belong to inactive results. Activity calls are given as the source filed them. Rule for the calls: active = growth percent below 10; inactive = the rest.

System: ACHN renal
Assay: NCI-60 one-dose screen, 48 h (100 = growth as untreated, 0 = no growth, -100 = all killed)
Settings: 10 µM unless noted

SMILES | growth
O=C(NCCCN1CCOCC1)c1cccc(N2C(=O)/C(=C/c3ccc(F)cc3)SC2=S)c1 | 87.2%
CC(C)NC1CCC(Nc2ccnc3cc(Cl)ccc23)CC1 (stereo not drawn) | 96.8%
Fc1ccc(-c2nn(-c3ccccc3)cc2-c2nc3ccccc3o2)cc1 | 53.9%
COc1ccc(C/C(C)=C(/c2ccc(OCCN3CCCCC3)cc2)c2ccc(OC(=O)NCc3ccccc3)cc2)cc1 | -100% (active)
Cn1cc(-c2nonc2-c2c[nH]c3ccc(Br)cc23)c2cc(Br)ccc21 | 14.3%
Cn1c(=O)c2c(nc(NC3=NS(=O)(=O)c4ccccc43)n2CC(=O)N2CCc3ccccc32)n(C)c1=O | 102%
Clc1ccc(Nc2nnc(COc3ccccc3)c3ccccc23)cc1 | 3.37% (active)
O=[N+]([O-])c1ccc(S(=O)(=O)N2CCN(C3=NS(=O)(=O)c4ccccc4N3c3ccccc3)CC2)cc1 | 99.3%
CCNC(=O)c1[nH]cc(-c2ccccc2)c1-c1cc(OC)c2c(c1OC)OCO2 | 99.1%
COCCn1c(-c2csc(-c3cn(C)c4ccc(OC)cc34)n2)cc2cccnc21 | 70.9%
S=C(Nc1ccc(-c2nc(N3CCOCC3)c3cccn3n2)cc1)Nc1cccnc1 | 37.3%
COc1cc(CNC(=O)CCCC/C=C/C(C)C)ccc1OCc1nnc(Nc2ccc([N+](=O)[O-])cc2)o1 | 41.2%
N#CC1=C(c2ccc(Cl)cc2)Nc2c(c(-c3ccc(Cl)cc3)nn2-c2ccccc2)C12C(=O)Nc1ccc(Cl)cc12 (stereo not drawn) | 34.6%
